± gives the standard deviation of the averaged measurements. Whole data set: some 33,000 sequences, median “E-score (rank enrichment, -0.5 to 0.5)” near -0.0075, cut for the highest 2% near 0.23. The sample holds the highest values, similar sequences and a random draw of the others, so the mix is not that of the screen.
What follows are sequences tested on WT Max(13-93) synthetic (M65Nle) (assay: PBM 8-mer E-score (E-score (rank enrichment, -0.5 to 0.5)); higher = stronger preferential binding).
Method: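 Protein binding microarray (universal PBM chip covering all 10-mers in fixed probe flanks) with chemically synthesized human Max(13-93) bHLH-LZ analogs (not full-length Max) bearing noncanonical residues (hArg, Tha, Aib, Nle at 65) and aromatic Cys staples. Read-out per 8-mer (and its reverse complement): E-score (rank-based enrichment, -0.5 to 0.5) and Z-score of median probe intensity.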

Sequence	PBM 8-mer E-score
CACGGTGC	0.0526 ± 0.033
AGCATGGG	0.128 ± 0.096
CCCATCGA	-0.073 ± 0.074
CAAGAATA	0.13 ± 0.035
CCTCGATA	-0.157 ± 0.014
ATGCCACG	0.259 ± 0.059
AACGTGAA	-0.0163 ± 0.062
ACCGGAAA	-0.104 ± 0.11
AGTGTTCC	-0.151 ± 0.007
ACAACGTA	0.024 ± 0.002
ATGACACA	0.236 ± 0.042
GACCATCA	-0.057 ± 0.034
CACATGCA	0.305 ± 0.031
GATAATGA	0.125 ± 0.072
CTTTGCCA	-0.107 ± 0.097
ATCACGAA	0.0216 ± 0.013
ACTAGTAT	0.184 ± 0.02
ACGCATGA	0.127 ± 0.021
AATCATGG	0.0882 ± 0.19
ATTTAAAG	0.0962 ± 0.044
ACTGTGTC	-0.00876 ± 0.03
ACGTGATA	0.373 ± 0.04
AAGCTGGC	-0.176 ± 0.06
AGCCTGAC	-0.0941 ± 0.14

Sequence	PBM 8-mer E-score
ACGTGTGG	0.3 ± 0.048
CCATAACC	0.145 ± 0.0043
AACCACTT	0.109 ± 0.14
ACCATGTG	0.442 ± 0.0045
AAAACAAG	0.122 ± 0.18
ACGTCCCC	0.0319 ± 0.084
ACAGTATA	0.134 ± 0.0089
ATCACACA	0.266 ± 0.071
ACTACACG	0.139 ± 0.041
GCGTGGCC	0.0675 ± 0.016
GAACATAA	0.16 ± 0.059
CTCCAAAG	-0.102 ± 0.047
ACACATGC	0.23 ± 0.089
CGATAACG	-0.0133 ± 0.18
TACGAGTA	0.173 ± 0.023
AAATTATG	0.127 ± 0.011
TACAACAA	0.245 ± 0.075
CCACCTGG	0.0162 ± 0.071
AATGAACG	0.163 ± 0.04
GGAAAGCA	-0.0514 ± 0.036
CATTTTCA	0.063 ± 0.11
AGTGTGTA	0.101 ± 0.012
AATCACGA	0.0321 ± 0.13
AAGCAGGC	-0.0736 ± 0.011

Sequence	PBM 8-mer E-score
AATGTGGC	0.0312 ± 0.0053
ACTGATGC	-0.0431 ± 0.041
ACCCCGCC	0.279 ± 0.035
CAACATAA	0.167 ± 0.0094
ACGTAAAA	0.0973 ± 0.0094
AACAATTA	0.248 ± 0.061
GTCATGTA	0.0154 ± 0.027
AATCACGC	0.188 ± 0.042
CAACATGG	0.171 ± 0.018
CGCCTCGA	-0.0745 ± 0.097
ATCACATG	0.37 ± 0.017
TATGGTAA	0.104 ± 0.1
GGTGTAGA	0.0276 ± 0.032
GGCATGTA	0.135 ± 0.023
ACATCTCA	0.146 ± 0.089
CCATGCTC	0.084 ± 0.019
AATGCACG	0.245 ± 0.045
AAGTGTAG	0.111 ± 0.079
TGCACACA	0.0593 ± 0.099
CGTGGGGC	0.119 ± 0.11
GGTTTAAC	0.0486 ± 0.048
GCATGATA	0.273 ± 0.01
CACGCGAG	0.0779 ± 0.018
AGATGTGC	0.0526 ± 0.076

Reference: the supplement of paper PMC12636033
